# ± gives the standard deviation of the averaged measurements. The full ranking holds about 25,000 sequences; the median of “ln(normalized median fluorescence intensity)” is about 8.9, and the highest 2% start at about 10. The entries come from a sample that favours the highest values as a whole.
# System: PfAP2-LT AP2 domain (GST-tagged)
# Experiment: gcPBM binding intensity (ln(normalized median fluorescence intensity)); higher = stronger DNA binding
# Method in brief: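 DNA-binding domains from P. falciparum, fused to GST and produced in E. coli, were put on an Agilent 4 × 180k double-stranded probe array for 1 h in 1× PBS holding 1% milk, 0.2 mg/ml BSA, 0.5% salmon testes DNA and 0.03% Triton X-100. Probes were primer-extended, 36 bp long and drawn from intergenic genomic regions, with negative controls included. After Alexa488 anti-GST antibody detection and a 488 nm scan, binding intensity was set as the highest Masliner-normalised natural-log median intensity across replicate spots of either probe orientation.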
row,Sequence,gcPBM binding intensity (ln)
1,TAGTGTGCCAAATTAGCACACACATATATACATGAA [CACACA_site8910],9.6 ± 0.36
2,AAAAAAAAGAAAAAAACACACAATGGAAAAAATGTA [CACACA_site3675],8.93 ± 0.59
3,TTTTATTTTTAAGGATGTACTCAATTGTTTATATAC [XGTACX_site3965],8.85 ± 0.4
4,CAAAAGAAGGTAAACACACACACACCCATACAAAAA [CACACA_site3765],10.1 ± 0.43
5,AAAATACACGCATACACACACACACCGACACATATA [CACACA_site4523],10.4 ± 0.28
6,AAGCTTTCATAAAGATGTACTTTTTAAAAATAATCT [XGTACX_site5725],8.28 ± 0.3
7,CGCACTAAAAAACACACACACACACCCATATATATA [CACACA_site4152],10.2 ± 0.29
8,TTATAAATAAAAAATACACACATATATATATATATA [CACACA_site207],9.64 ± 0.2
9,TGCCCTTTGGTTATAACACACATGCACACGTAAATA [CACACA_site7750],9.4 ± 0.23
10,ATAAAATTATATACTCGTACACAAAAAAAAAAAATA [XGTACX_site6035],8.77 ± 0.47
11,ACCATATAAATAAACACACACACACCGATATATATA [CACACA_site5310],10.09 ± 0.085
12,TTTTGAAAGTTTTTGTGTCCACATATATTTATATAT [XGTACX_site6563],8.94 ± 0.44
13,AAATTCCACCAACACACACACATATAAATAAATAAA [CACACA_site1233],9.86 ± 0.42
14,TATTTTTCCATATGCACACACACCGTATCTAGAATA [CACACA_site6654],9.47 ± 0.37
15,AATGTACAAATACGTACACACATATATATATATATA [CACACA_site1542],10.1 ± 0.18
16,CGAACAAACAAATAAACACACAAAAAAAAATATATA [CACACA_site1825],9.11 ± 0.5
17,AAACATATATTAAGCACACACAAACAAAAAAACAAA [CACACA_site2549],9.59 ± 0.61
18,TGGGAAAAAATATATGCACACCCCCCAAAAAAAAAA [CACACA_site8696],10.48 ± 0.071
19,TATATATATAAATACACACACACACCGATATATATA [CACACA_site5408],9.97 ± 0.11
20,AAAAAAAACAGACACACACACATAAATATAAATAAA [CACACA_site6214],9.74 ± 0.31
21,AAAGAATACATATATTGTACATATATATATACCGTT [XGTACX_site6250],9.02 ± 0.45
22,ATATATATATATATATGTACTCATATTTTATTATTT [XGTACX_site898],9.665 ± 0.078
23,AAAAAAAAAAAAAACACACACACAAAAAAAAATATA [CACACA_site1104],9.68 ± 0.35
24,ATTAAACATACATATACACACACACCCACCCACCCA [CACACA_site8057],10.22 ± 0.071

row,Sequence,gcPBM binding intensity (ln)
1,TAAATACAGACATACACACATACACCCACATATATA [CACACA_site547],9.76 ± 0.38
2,ATAAAACAAAGACACACACACATACACAAAAAAAAA [CACACA_site7752],9.99 ± 0.42
3,GAACAAACAAAGAAAGAACACACATACACAATATAC [CACACA_site8918],9.6 ± 0.38
4,TATAGATACAGATACACACACACACCGACATATATA [CACACA_site5832],10 ± 0.22
5,AAAAAAAAAAAAAAAAAAAAAAAAACAATGAATTTA [GTGCAC_negctrl_site698],8.82 ± 0.19
6,AAAATGAACTCACGAGCACACACACCCATATATATA [CACACA_site8247],9.72 ± 0.25
7,CCCGAACAAACAAATAAACACACAAAAAAAAATATA [CACACA_site8540],9.15 ± 0.47
8,TTTGCTTCGATATATTCACACATTTTTTTTCTTATT [CACACA_site4499],8.91 ± 0.46
9,TTATATGTATGAACAAGTACATGCTATAATTATAAA [XGTACX_site1399],8.57 ± 0.46
10,ATAGTATACAGACACACACACACACCCATATATATA [CACACA_site1736],10.2 ± 0.29
11,CACTAAAATAGACACACACACACACGGATATAAATA [CACACA_site7873],10.3 ± 0.29
12,TATATATATATATAATGTACAAACTCCTTTATATAT [XGTACX_site4545],9.05 ± 0.2
13,AAAAAGAAAAAAAAATGTACATAAAGTCTAATGATA [XGTACX_site4781],8.78 ± 0.49
14,AAGGATCACGCACAAACACACATATTTATATTTATA [CACACA_site6405],9.14 ± 0.45
15,AAAAAAAATATATATGCACACACAAAAAAACAAATT [CACACA_site8349],9.48 ± 0.37
16,TTTCTTTATTTATAATAATTTTTTATTAAAAATAGA [CACACA_negctrl_site1610],8 ± 0.49
17,AAAACAAATAGACACGCACACAAAAAAAAAAAAAAA [CACACA_site801],9.38 ± 0.6
18,CATATAAAAAGACACACACACACATATATATATATA [CACACA_site940],9.92 ± 0.31
19,AACAAATACGGACACACACACACACTAGAAAAAAAA [CACACA_site4442],9.82 ± 0.29
20,GGACTATACAGTTATACACACACATATATATATAAT [CACACA_site7991],9.6 ± 0.4
21,AAAAAATGCGACATGTGTACACATATATATATATAT [XGTACX_site1679],9.81 ± 0.3
22,ATAATTGTTTCTTTCTCCTTTTTATTTCATTTTAAA [CACACA_negctrl_site964],8.68 ± 0.41
23,AATTTTCTACAAATGTGTACTAAATAAAATATTACT [XGTACX_site7175],8.63 ± 0.39
24,TATATATATATAGACACACACACACCCATATATATA [CACACA_site4117],9.94 ± 0.23

row,Sequence,gcPBM binding intensity (ln)
1,ATAATACACAAGCACACACACACACGGATATTTATA [CACACA_site6714],10.4 ± 0.23
2,TGTAAATTTGGCATCACACATAAATAAACATATAAA [CACACA_site4497],8.77 ± 0.45
3,ATATATATATGTATGTATATATATATATATATGTTT [CACACA_negctrl_site248],9.08 ± 0.34
4,AATTAAATTACTTATACACACATAAAATGGGTGTAT [CACACA_site4703],8.97 ± 0.37
5,ATAATTATATAAATATATATAATATATATATGAAAA [XGTACX_negctrl_site357],8.58 ± 0.58
6,AAAAAATATAAAAAAACACACAAAAAAAAAAAAAAA [CACACA_site1382],8.6 ± 0.59
7,TATACAGATAAATACACACACACATATATATATATA [CACACA_site4845],10.3 ± 0.25
8,AAATAAATGAAACACACACACACAAAAAAAAAAAAC [CACACA_site2625],10.2 ± 0.28
9,TTTTATGCTCAATTATTAAGAAATACTTTTTCTTCC [XGTACX_negctrl_site208],8.45 ± 0.68
10,CAGGCACTAATAAACACACACATATAAATATAAATA [CACACA_site6320],9.38 ± 0.59
11,TAAAAAATAAAAATTGCACACTAAAAAATTACGCAC [CACACA_site9129],8.76 ± 0.41
12,TATATATATATATACACACACACACCCATATATATA [CACACA_site2538],10.2 ± 0.3
13,TATATATATTTATGTTGTACAAAATATTATTACGTA [XGTACX_site5384],8.57 ± 0.36
14,AATAAAAAGGAACACACACACACACGGATATAAATA [CACACA_site7658],10.3 ± 0.37
15,ATATATTATATTTAAGTGCATTAATTAAAATGCTTA [GTGCAC_site9403],8.34 ± 0.36
16,AAAAAAAAAAAAAAAACACACATACACCCAGACACA [CACACA_site5807],9.71 ± 0.18
17,ATTATCTTATGTTATTTATTTGTCCCACATTTGTTA [TGCATGCA_negctrl_site402],8.91 ± 0.46
18,GTTAATTATTAAATTTGTACTCATATATATTATATA [XGTACX_site6862],8.71 ± 0.53
19,TACACAAAAATAAACACACACACATATAAATAAATA [CACACA_site6599],9.76 ± 0.3
20,AATGGGTAAACATACACACACACATATATATATATA [CACACA_site1991],10.2 ± 0.11
21,AAAAAAAAAAGACACACACACACAAATACATACACA [CACACA_site6472],10.2 ± 0.042
22,GTTAATATTTTTGGGGGTACTTAAAAAAAAAAAAAA [XGTACX_site1477],8.525 ± 0.021
23,TAAACAGACATATAAACACACATACATACATACATA [CACACA_site7215],9.41 ± 0.32
24,AGAAAAAAACAACATGCACACGCACCCACAAAAAAA [CACACA_site7908],9.51 ± 0.28

row,Sequence,gcPBM binding intensity (ln)
1,GGAATATTTATACATACACACATATATTTATTTATA [CACACA_site6883],8.91 ± 0.38
2,TTAAACCGTGGGAGCACACACACACCCAGACACATA [CACACA_site4337],9.7 ± 0.31
3,ATTGTATAAAAATGTACATGCAATAAATTTAGTTCT [TGCATGCA_site675],8.77 ± 0.42
4,ATAAAAAAAAGACACACACACATATATATATATATA [CACACA_site3073],10.2 ± 0.18
5,CAAGCACCCAGACACACACACACACCCACACCCACA [CACACA_site369],10.1 ± 0.47
6,ATTTCTCTATCGTAATGTACATAAAAAATGAAAAAA [XGTACX_site1201],8.51 ± 0.51
7,ATATATATATATATATGTACATATTTCTCCATTTTT [XGTACX_site2869],9.61 ± 0.39
8,ATATATAAAAAAGCTAGTACACAAAAATATATAATG [XGTACX_site3001],8.95 ± 0.54
9,CAAGCACACGGACACACACACACACGCGCACGCACA [CACACA_site6307],10.3 ± 0.28
10,CATACATACGGACACACACACATATATATATATATA [CACACA_site5598],10.3 ± 0.15
11,TATTTATTAATATGTACACACATCAACCATATTAAC [CACACA_site7001],9.04 ± 0.29
12,ATAAAGATAATATATGCACACATATAAATATATAAA [CACACA_site9153],9.09 ± 0.43
13,AAAAAAAAAAGACACACACACACACGGAGATATATA [CACACA_site6216],10.4 ± 0.19
14,CATAAAATATAAAACACACACACATATATATATATA [CACACA_site223],10.1 ± 0.28
15,AAGAAAAAAAAAAAAACACACATATATATATATATA [CACACA_site2027],10.1 ± 0.14
16,ATATTATATTATATAACACACATTTTTCATAACACT [CACACA_site407],8.95 ± 0.34
17,CTCCATATGAAACACACACACAAATGAAAAAAATAT [CACACA_site3018],9.82 ± 0.4
18,AAAAAAAAAAAAAACACACACACAAATACAAATACA [CACACA_site414],9.9 ± 0.36
19,TATTCCCCCCAACACACACACACACCGACATACCAC [CACACA_site8723],10.8 ± 0.26
20,AAAAAAAAAAAAAACACACACATATAAATATAAATA [CACACA_site6972],9.37 ± 0.45
21,AAAAAAAAAAAACACACACACACACCGATACATACA [CACACA_site8849],10.4 ± 0.085
22,ATAATTTGTGGACACACACACACACCGACATATATA [CACACA_site8718],9.97 ± 0.33
23,ATATTAAGGTTTATATTTTAACTTATTATTTTATTC [CACACA_negctrl_site795],8.7 ± 0.49

# Reference: the supplement of paper PMC11417369
